About 8,800 targets were measured; listed, in parts, are those with a hit and a random draw of the rest. About 0.5% of all pairs of compound and target were hits.
Experiments:
Test in all cases: log2 fold change, soluble protein after heating vs DMSO (PISA); higher = thermal stabilisation; K562 lysate, 10 uM; active = over 0.2 and 3.5 SD of the protein, either way, in both replicates (recomputed)
erlotinib = compound: C#Cc1cccc(Nc2ncnc3cc(OCCOC)c(OCCOC)cc23)c1 [erlotinib]
Summary of the method: (§1)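 Thermal stability, expressed as log-two fold change relative to solvent controls, is given from duplicates. Crude K562 extract in PBS pH 7.4 with 1 mM MgCl2, at 1 mg/mL protein, was treated with 10 μM compound for 30 min and heated in aliquots for 3 min across 48°C-58°C. After pooling, adjustment to 0.5% NP-40 at 4°C and centrifugation at 21,000xg for 90 min, supernatant protein was measured by TMTpro 16plex LC-MS/MS with channel sums equalised.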

[1] = compound: C/C(=N\NC(=O)C1=CC(=CC=C1)S(=O)(=O)N2CCOCC2)/C3=C(C=CC(=C3)Cl)O
Summary of the method: as §1

[2] = compound: C1=CC(=CC=C1C2=NC3=C(N2)C=C(C=C3)C(=O)N)OC4=CC=C(C=C4)Cl
Summary of the method: as §1

[3] = compound: C1=CC2=C(C=CC(=C2)/C=C\3/C(=O)NC(=NCC4=CC=CS4)S3)N=C1
Summary of the method: as §1

[4] = compound: C1=CC2=NC=CN=C2C=C1/C=C/3\C(=O)NC(=O)S3
Summary of the method: as §1

[5] = compound: C1=CC=C(C=C1)C2=NC(=C(N2)C3=CC=NC=C3)C4=CC(=C(C=C4)Cl)O
Summary of the method: as §1

[6] = compound: C1=CC=C2C(=C1)C3=NNC4=CC=CC(=C43)C2=O
Summary of the method: as §1

[7] = compound: C1CCN(C1)C(=O)NC2=CC=CC(=C2)NC3=NC=C(C(=N3)NCCC4=CN=CN4)Br
Summary of the method: as §1

[8] = compound: C1CN(CCC1(CC2=CC=C(C=C2)Cl)N)C3=NC=NC4=C3C=CN4
Summary of the method: as §1

IRAK-1-4 Inhibitor I = compound: C1COCCN1CCN2C3=CC=CC=C3N=C2NC(=O)C4=CC(=CC=C4)[N+](=O)[O-] [IRAK-1-4 Inhibitor I]
Summary of the method: as §1

ibrutinib = compound: C=CC(=O)N1CCC[C@@H](n2nc(-c3ccc(Oc4ccccc4)cc3)c3c(N)ncnc32)C1 [ibrutinib]
Summary of the method: as §1

[9] = compound: CC(=O)c1cnc2ccc(-c3cc(Cl)c(O)c(Cl)c3)nc2c1N[C@H]1CC[C@H](CN(C)C)CC1
Summary of the method: as §1

ralimetinib = compound: CC(C)(C)Cn1c(N)nc2ccc(-c3[nH]c(C(C)(C)C)nc3-c3ccc(F)cc3)nc21 [ralimetinib]
Summary of the method: as §1

[10] = compound: CC(C)(O)CC(=O)NCCn1ccc2ncnc(Nc3ccc(Oc4cccc(C(F)(F)F)c4)c(Cl)c3)c21
Summary of the method: as §1

[11] = compound: CC(C)C1=C2N=C(C=C(N2N=C1)NCC3=CC=CC=C3)NCCCCCCN
Summary of the method: as §1

[12] = compound: CC1=C(C(CC(=O)N1)C2=CC=C(C=C2)C(F)(F)F)C(=O)NC3=C(C=C4C(=C3)C=NN4)F
Summary of the method: as §1

[13] = compound: CC1=C(C2=C(C=C1)C(=O)C3=CC=CC=C3N2CCCN)C
Summary of the method: as §1

[14] = compound: CC1=C(C=C(C=C1)NC(=O)C2=CC(=CC=C2)C(C)(C)C#N)NC3=CC4=C(C=C3)N=CN(C4=O)C
Summary of the method: as §1

[15] = compound: CC1=C(C=C(C=C1)NC(=O)C2=CC(=CC=C2)N(C)C)NC(=O)C3=CC=C(C=C3)O
Summary of the method: as §1

[16] = compound: CC1=CC=C(C=C1)SC2=C3C=C(SC3=CN=C2)C(=O)N
Summary of the method: as §1

Measured: log2 fold change

CSNK1G3 (UniProt Q9Y6M4)
UniProt Q9Y6M4, sequence (Q9Y6M4 whole entry, looked up): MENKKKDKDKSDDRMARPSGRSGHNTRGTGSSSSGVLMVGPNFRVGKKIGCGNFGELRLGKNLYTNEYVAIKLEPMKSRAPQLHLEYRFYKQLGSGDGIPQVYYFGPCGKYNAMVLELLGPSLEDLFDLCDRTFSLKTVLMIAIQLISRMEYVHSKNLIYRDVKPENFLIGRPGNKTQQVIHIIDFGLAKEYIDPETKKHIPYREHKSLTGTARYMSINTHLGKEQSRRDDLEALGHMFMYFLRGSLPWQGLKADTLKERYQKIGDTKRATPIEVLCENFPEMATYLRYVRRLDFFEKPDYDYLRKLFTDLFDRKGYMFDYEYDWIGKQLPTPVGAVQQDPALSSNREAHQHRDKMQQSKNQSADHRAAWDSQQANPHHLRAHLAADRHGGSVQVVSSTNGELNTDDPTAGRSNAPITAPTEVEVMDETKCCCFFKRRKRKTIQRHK
active: [9] 0.529
inactive: erlotinib -0.115 | [1] -0.018 | [2] 0.097 | [3] 0.149 | [4] 0.073 | [5] -0.043 | [6] 0.234 | [7] 0.018 | [8] 0.079 | IRAK-1-4 Inhibitor I 0.022 | ibrutinib -0.025 | ralimetinib 0.003 | [10] -0.048 | [11] -0.038 | [12] -0.007 | [13] 0.024 | [14] 0.031 | [15] -0.066 | [16] 0.132

CMSS1 (UniProt Q9BQ75)
UniProt Q9BQ75, sequence (Q9BQ75 whole entry, looked up): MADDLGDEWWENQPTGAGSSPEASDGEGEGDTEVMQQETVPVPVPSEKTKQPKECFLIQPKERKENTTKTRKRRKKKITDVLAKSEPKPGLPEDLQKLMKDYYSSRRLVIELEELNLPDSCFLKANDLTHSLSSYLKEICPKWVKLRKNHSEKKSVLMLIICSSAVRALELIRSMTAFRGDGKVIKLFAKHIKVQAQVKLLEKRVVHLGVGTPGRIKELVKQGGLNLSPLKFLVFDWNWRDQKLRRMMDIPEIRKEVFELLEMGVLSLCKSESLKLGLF
inactive: erlotinib -0.029 | [1] 0.018 | [2] -0.031 | [3] 0.011 | [4] -0.059 | [5] -0.004 | [6] 0.011 | [7] -0.011 | [8] 0.03 | IRAK-1-4 Inhibitor I -0.035 | ibrutinib -0.012 | [9] -0.016 | ralimetinib -0.002 | [10] -0.011 | [11] 0.047 | [12] -0.015 | [13] 0.027 | [14] -0.059 | [15] 0.019 | [16] -0.004

DPH5 isoform 5 (UniProt Q9H2P9)
UniProt Q9H2P9, sequence (Q9H2P9 whole entry, looked up): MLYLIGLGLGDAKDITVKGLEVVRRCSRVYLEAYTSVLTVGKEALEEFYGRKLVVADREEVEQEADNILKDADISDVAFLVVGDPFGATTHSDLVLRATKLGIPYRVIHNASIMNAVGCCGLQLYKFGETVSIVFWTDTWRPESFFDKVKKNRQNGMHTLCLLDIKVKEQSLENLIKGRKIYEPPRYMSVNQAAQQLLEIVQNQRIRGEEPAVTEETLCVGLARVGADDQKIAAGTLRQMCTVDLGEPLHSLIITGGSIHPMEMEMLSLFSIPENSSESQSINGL
inactive: erlotinib 0.008 | [1] -0.028 | [2] -0.025 | [3] 0.066 | [4] -0.017 | [5] 0.074 | [6] 0.046 | [7] -0.027 | [8] 0.027 | IRAK-1-4 Inhibitor I 0.009 | ibrutinib 0.043 | [9] -0.027 | ralimetinib -0.031 | [10] 0 | [11] 0.298 | [12] -0.034 | [13] -0.111 | [14] -0.007 | [15] -0.037 | [16] 0.04

CKAP2 (UniProt Q8WWK9)
UniProt Q8WWK9, sequence (Q8WWK9 whole entry, looked up): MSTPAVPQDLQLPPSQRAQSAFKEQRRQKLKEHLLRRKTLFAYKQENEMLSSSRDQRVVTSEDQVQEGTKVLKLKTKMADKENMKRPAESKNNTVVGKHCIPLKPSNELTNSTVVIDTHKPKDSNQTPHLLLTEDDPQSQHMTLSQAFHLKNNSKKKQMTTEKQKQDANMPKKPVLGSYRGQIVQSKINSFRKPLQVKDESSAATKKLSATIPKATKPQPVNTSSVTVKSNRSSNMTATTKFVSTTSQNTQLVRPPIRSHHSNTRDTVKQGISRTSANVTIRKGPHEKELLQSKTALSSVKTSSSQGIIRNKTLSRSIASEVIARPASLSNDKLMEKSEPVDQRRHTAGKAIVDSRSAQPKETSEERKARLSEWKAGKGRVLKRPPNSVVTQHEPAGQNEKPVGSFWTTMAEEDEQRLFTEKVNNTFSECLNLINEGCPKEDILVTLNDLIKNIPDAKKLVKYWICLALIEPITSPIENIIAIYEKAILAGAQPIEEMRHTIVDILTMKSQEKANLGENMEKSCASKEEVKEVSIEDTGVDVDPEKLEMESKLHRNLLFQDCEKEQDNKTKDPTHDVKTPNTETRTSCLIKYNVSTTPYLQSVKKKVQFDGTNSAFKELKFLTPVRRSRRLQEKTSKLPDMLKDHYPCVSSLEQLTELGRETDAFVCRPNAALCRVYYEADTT
inactive: erlotinib 0 | [1] -0.158 | [2] -0.062 | [3] -0.148 | [4] -0.015 | [5] 0.006 | [7] -0.007 | [8] 0.046 | IRAK-1-4 Inhibitor I 0.014 | ibrutinib -0.065 | [9] -0.057 | ralimetinib -0.017 | [10] 0.016 | [11] -0.053 | [12] -0.012 | [13] -0.004 | [14] 0.003 | [15] -0.027 | [16] 0.03
active: [6] -0.611

CSTB (UniProt P04080)
UniProt P04080, sequence (P04080 whole entry, looked up): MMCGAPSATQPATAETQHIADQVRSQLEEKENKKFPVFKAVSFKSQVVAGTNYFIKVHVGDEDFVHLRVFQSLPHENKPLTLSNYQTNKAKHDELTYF
inactive: erlotinib -0.024 | [1] 0.054 | [2] -0.016 | [3] 0.018 | [4] 0.004 | [5] -0.028 | [6] 0.031 | [7] -0.015 | [8] 0.031 | IRAK-1-4 Inhibitor I 0.082 | ibrutinib 0.017 | [9] -0.047 | ralimetinib 0.03 | [10] -0.065 | [11] 0.019 | [12] -0.059 | [13] 0.037 | [14] 0.121 | [15] 0.009 | [16] 0.021

DENND4A isoform 2 (UniProt Q7Z401)
inactive: erlotinib 0.023 | [1] -0.021 | [2] -0.015 | [3] 0.007 | [4] -0.045 | [5] 0.002 | [6] -0.041 | [7] 0.002 | [8] 0.012 | IRAK-1-4 Inhibitor I 0.017 | ibrutinib 0 | [9] -0.089 | ralimetinib 0.018 | [10] -0.028 | [11] 0.017 | [12] 0.006 | [13] 0.026 | [14] 0.029 | [15] 0.023 | [16] -0.009

CHMP4A isoform 2 (UniProt Q9BY43)
UniProt Q9BY43, sequence (Q9BY43 whole entry, looked up): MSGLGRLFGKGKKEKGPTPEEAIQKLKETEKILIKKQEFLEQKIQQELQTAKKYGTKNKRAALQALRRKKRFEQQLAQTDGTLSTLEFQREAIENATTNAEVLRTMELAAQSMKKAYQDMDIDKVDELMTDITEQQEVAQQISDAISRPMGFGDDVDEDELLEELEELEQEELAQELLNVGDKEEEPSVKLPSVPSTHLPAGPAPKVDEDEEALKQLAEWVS
inactive: erlotinib -0.046 | [1] 0.008 | [2] 0.018 | [3] -0.01 | [4] -0.018 | [5] 0.021 | [6] 0.033 | [7] 0.014 | [8] -0.007 | IRAK-1-4 Inhibitor I -0.016 | ibrutinib -0.002 | [9] 0.011 | ralimetinib 0.03 | [10] -0.041 | [11] 0.036 | [12] 0.011 | [13] -0.02 | [14] 0.036 | [15] -0.03 | [16] -0.007

CKM (UniProt P06732)
UniProt P06732, sequence (P06732 whole entry, looked up): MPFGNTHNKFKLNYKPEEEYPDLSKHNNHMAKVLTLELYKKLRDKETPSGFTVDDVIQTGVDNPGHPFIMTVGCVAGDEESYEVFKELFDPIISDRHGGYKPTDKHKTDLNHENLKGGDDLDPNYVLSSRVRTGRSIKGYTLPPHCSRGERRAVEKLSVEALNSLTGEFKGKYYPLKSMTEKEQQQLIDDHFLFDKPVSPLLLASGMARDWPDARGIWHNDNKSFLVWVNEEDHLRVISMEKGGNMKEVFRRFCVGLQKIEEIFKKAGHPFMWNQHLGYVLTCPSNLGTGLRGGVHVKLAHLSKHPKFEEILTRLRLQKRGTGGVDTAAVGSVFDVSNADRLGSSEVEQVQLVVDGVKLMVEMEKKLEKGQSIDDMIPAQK
inactive: erlotinib 0.034 | [1] -0.167 | [2] 0.003 | [3] 0.023 | [4] 0.058 | [5] -0.024 | [6] 0 | [7] -0.017 | [8] 0.038 | IRAK-1-4 Inhibitor I 0.044 | ibrutinib -0.002 | [9] 0.056 | ralimetinib 0.046 | [10] -0.076 | [11] 0.002 | [12] -0.001 | [13] -0.029 | [14] 0.044 | [15] 0.005 | [16] -0.02

CLCN3 isoform 2 (UniProt P51790)
UniProt P51790, sequence (P51790 whole entry, looked up): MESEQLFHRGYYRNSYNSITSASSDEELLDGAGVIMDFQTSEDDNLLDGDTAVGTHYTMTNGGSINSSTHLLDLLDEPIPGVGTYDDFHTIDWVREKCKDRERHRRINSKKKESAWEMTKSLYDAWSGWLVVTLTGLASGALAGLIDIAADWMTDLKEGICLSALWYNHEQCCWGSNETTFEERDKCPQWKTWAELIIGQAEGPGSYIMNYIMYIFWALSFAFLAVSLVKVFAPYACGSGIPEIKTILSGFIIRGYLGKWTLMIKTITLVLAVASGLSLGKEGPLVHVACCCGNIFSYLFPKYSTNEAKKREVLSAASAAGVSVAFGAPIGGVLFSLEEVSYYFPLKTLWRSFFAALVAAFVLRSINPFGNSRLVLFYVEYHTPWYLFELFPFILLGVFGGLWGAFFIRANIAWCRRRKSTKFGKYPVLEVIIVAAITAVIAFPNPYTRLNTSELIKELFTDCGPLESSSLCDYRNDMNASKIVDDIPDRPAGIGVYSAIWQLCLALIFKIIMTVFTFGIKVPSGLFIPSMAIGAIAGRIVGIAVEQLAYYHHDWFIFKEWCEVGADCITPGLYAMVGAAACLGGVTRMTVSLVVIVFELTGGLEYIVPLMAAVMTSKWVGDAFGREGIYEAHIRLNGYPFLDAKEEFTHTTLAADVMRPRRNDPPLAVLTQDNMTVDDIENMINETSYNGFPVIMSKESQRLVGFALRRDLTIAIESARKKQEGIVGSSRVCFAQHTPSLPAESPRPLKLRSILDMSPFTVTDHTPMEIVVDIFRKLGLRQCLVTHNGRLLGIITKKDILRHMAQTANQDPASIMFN
inactive: erlotinib 0.003 | [1] 0.083 | [2] -0.061 | [3] -0.005 | [4] -0.004 | [5] -0.042 | [6] 0.013 | [7] -0.032 | [8] 0.029 | IRAK-1-4 Inhibitor I 0.068 | [9] 0.029 | ralimetinib 0.02 | [10] -0.032 | [11] -0.035 | [12] -0.017 | [13] -0.066 | [14] 0.029 | [15] 0.048 | [16] -0.013

CNP (UniProt P09543)
UniProt P09543, sequence (P09543 whole entry, looked up): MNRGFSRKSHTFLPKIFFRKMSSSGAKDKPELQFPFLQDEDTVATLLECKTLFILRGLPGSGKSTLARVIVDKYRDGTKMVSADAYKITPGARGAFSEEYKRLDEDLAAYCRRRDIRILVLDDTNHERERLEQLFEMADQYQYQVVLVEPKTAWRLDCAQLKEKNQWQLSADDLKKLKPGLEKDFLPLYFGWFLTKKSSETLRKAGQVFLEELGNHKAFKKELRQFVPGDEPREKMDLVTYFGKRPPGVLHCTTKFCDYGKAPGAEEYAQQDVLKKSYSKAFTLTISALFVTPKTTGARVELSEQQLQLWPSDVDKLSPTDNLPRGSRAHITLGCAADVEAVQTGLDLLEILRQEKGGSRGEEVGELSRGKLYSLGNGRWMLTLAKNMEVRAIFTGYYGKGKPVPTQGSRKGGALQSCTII
inactive: erlotinib -0.005 | [1] -0.066 | [2] 0.002 | [3] -0.012 | [4] -0.022 | [5] 0.007 | [6] -0.004 | [7] -0.016 | [8] 0 | IRAK-1-4 Inhibitor I -0.002 | ibrutinib 0.024 | [9] 0.01 | ralimetinib 0.028 | [10] 0.019 | [11] 0.022 | [12] 0.042 | [13] 0.038 | [14] -0.018 | [15] -0.015 | [16] 0.01

DNAJC24 (UniProt Q6P3W2)
UniProt Q6P3W2, sequence (Q6P3W2 whole entry, looked up): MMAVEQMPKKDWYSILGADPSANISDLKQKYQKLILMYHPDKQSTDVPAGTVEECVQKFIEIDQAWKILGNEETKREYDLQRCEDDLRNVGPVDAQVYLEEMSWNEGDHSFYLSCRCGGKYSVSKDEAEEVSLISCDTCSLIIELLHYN
inactive: erlotinib 0.034 | [1] -0.069 | [2] 0.021 | [3] 0.011 | [5] 0.016 | [6] 0.081 | [7] 0.01 | [8] 0.01 | IRAK-1-4 Inhibitor I -0.055 | [9] -0.12 | ralimetinib -0.052 | [10] 0.113 | [11] -0.067 | [12] -0.048 | [13] 0.064 | [14] 0.031 | [15] 0.047 | [16] 0.064

CUX1 isoform 2 (UniProt Q13948)
UniProt Q13948, sequence (Q13948 whole entry, looked up): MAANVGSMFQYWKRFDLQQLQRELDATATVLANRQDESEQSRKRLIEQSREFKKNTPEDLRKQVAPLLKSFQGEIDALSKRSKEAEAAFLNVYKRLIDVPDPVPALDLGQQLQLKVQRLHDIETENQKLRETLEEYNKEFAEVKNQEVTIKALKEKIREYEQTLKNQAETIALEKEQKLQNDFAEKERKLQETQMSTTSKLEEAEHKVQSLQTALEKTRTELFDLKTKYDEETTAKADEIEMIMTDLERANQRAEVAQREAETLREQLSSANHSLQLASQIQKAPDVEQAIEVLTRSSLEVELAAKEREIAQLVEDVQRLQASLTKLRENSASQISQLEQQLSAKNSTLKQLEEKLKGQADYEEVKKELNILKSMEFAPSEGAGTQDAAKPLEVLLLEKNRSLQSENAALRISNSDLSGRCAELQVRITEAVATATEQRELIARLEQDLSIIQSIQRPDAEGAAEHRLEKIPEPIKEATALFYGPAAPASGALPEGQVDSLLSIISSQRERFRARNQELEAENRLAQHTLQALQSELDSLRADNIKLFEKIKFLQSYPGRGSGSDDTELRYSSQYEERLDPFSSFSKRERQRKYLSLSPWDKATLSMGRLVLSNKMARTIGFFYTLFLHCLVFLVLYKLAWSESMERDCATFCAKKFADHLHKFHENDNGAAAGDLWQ
inactive: erlotinib -0.029 | [1] -0.003 | [2] -0.229 | [3] 0.034 | [5] -0.011 | [6] 0.02 | [7] -0.015 | [8] -0.008 | IRAK-1-4 Inhibitor I 0.029 | [9] 0.07 | ralimetinib -0.069 | [10] 0.052 | [11] -0.16 | [13] -0.027 | [14] 0.385 | [15] 0.043 | [16] -0.086

— the supplement of paper PMC10849652
